# The antibiotic and cytotoxicity screens of Wong et al. (2023)
# Hit rate of the full screen: of about 39,000 compounds, about 1,500 (3.8%) were called active. The entries come from a sample that favours actives as a whole.
# Tested on: HSkMC (human skeletal muscle cells)
# Assay: cytotoxicity call (relative viability < 0.9)
# Conditions: 10 µM
row,Compound,cytotoxicity call
1,C[C@@H]1CCCCO[C@@H](CN(C)Cc2ccccc2)[C@H](C)CN([C@H](C)CO)C(=O)c2cc(NC(=O)Nc3cccc4ccccc34)ccc2O1,inactive
2,C[C@H]1CN([C@@H](C)CO)C(=O)Cc2cc(NS(=O)(=O)c3cccs3)ccc2O[C@@H]1CN(C)Cc1ccc(Oc2ccccc2)cc1,inactive
3,C[C@@H]1CN([C@H](C)CO)C(=O)Cc2cc(NC(=O)Nc3ccc(F)cc3)ccc2O[C@@H]1CN(C)Cc1ccc(Cl)c(Cl)c1,active
4,Cc1noc(C)c1S(=O)(=O)Nc1ccc2c(c1)C(=O)N([C@H](C)CO)C[C@H](C)[C@@H](CN(C)Cc1ccc(Oc3ccccc3)cc1)O2,inactive
5,C[C@@H]1CN([C@H](C)CO)C(=O)c2cccc(NC(=O)c3ccc(-c4nccs4)cc3)c2O[C@H]1CN(C)Cc1ccc(Cl)c(Cl)c1,inactive
6,O=C(C[C@@H]1CC[C@H]2[C@@H](COC[C@@H](O)CN2S(=O)(=O)c2ccc(Oc3ccccc3)cc2)O1)NC1CCC1,inactive
7,COc1ccc(S(=O)(=O)Nc2ccc3c(c2)C(=O)N([C@@H](C)CO)C[C@@H](C)[C@@H](CN(C)Cc2ccc(C(F)(F)F)cc2)OCCCC[C@@H](C)O3)cc1,inactive
8,CCc1ccccc1C(=O)N1CCC[C@@H](Cn2cc(C(C)(C)N)nn2)C1,inactive
9,C[C@H](CO)N1C[C@H](C)[C@H](CN(C)Cc2ccccc2)OCCCC[C@H](C)Oc2ccc(NC(=O)Nc3cccc4ccccc34)cc2C1=O,inactive
10,C[C@@H]1CCCCO[C@@H](CN(C)Cc2ccc(C(F)(F)F)cc2)[C@H](C)CN([C@@H](C)CO)C(=O)c2cc(NC(=O)Nc3ccc4c(c3)OCO4)ccc2O1,inactive
11,O=C(C[C@H]1CC[C@@H]2[C@H](COC[C@@H](O)CN2S(=O)(=O)c2cccc(Cl)c2)O1)N1CCOCC1,inactive
12,C[C@H](CO)N1C[C@H](C)[C@@H](CN(C)Cc2ccc(Cl)c(Cl)c2)OCCCC[C@H](C)Oc2ccc(NS(=O)(=O)c3ccc(Cl)cc3)cc2C1=O,inactive
13,COc1cccc(NC(=O)N(C)C[C@@H]2OCc3ccccc3-c3c(n(C)c4ccccc34)C(=O)N([C@@H](C)CO)C[C@H]2C)c1,inactive
14,CO[C@@H]1CN(C)C(=O)c2ccc(NC(=O)C3CCOCC3)cc2OC[C@@H](C)N(C(=O)C2CCOCC2)C[C@H]1C,inactive
15,Cc1noc(C)c1NC(=O)N(C)C[C@@H]1Oc2ccc(NC(=O)Cn3cnnn3)cc2CC(=O)N([C@@H](C)CO)C[C@@H]1C,inactive
16,COCC#Cc1cnc2c(c1)C(=O)N([C@@H](C)CO)C[C@H](C)[C@@H](CN(C)C(=O)CN1CCOCC1)O2,inactive
17,C[C@@H]1CN([C@@H](C)CO)C(=O)Cc2cc(NC(=O)Nc3ccc(F)cc3)ccc2O[C@@H]1CN(C)Cc1ccc(C(F)(F)F)cc1,active
18,CN(C)CC#Cc1ccc([C@@H]2[C@@H](CO)N3CCCCN(C(=O)CN(C)C)C[C@@H]23)cc1,inactive
19,C[C@H](CO)N1C[C@H](C)[C@H](CN(C)S(=O)(=O)c2cccs2)OCCCC[C@H](C)Oc2ccc(NC(=O)Nc3cccc4ccccc34)cc2C1=O,active
20,C[C@@H]1CN([C@H](C)CO)C(=O)c2cccc(NC(=O)Nc3cccc4ccccc34)c2O[C@@H]1CN(C)S(=O)(=O)c1ccc(F)cc1,inactive
21,C[C@@H]1CCCCO[C@@H](CN(C)C(=O)Nc2cccc3ccccc23)[C@H](C)CN([C@H](C)CO)C(=O)c2cc(NC(=O)CCC(F)(F)F)ccc2O1,inactive

row,Compound,cytotoxicity call
1,C[C@@H]1CN([C@@H](C)CO)C(=O)c2cc(NS(=O)(=O)c3ccc(Cl)cc3)ccc2O[C@@H](C)CCCCO[C@H]1CN(C)C(=O)Cc1ccccc1,inactive
2,C[C@@H]1CN([C@H](C)CO)C(=O)c2cc(NC(=O)Cc3ccccc3)ccc2O[C@@H](C)CCCCO[C@@H]1CN(C)S(=O)(=O)c1cccs1,inactive
3,CO[C@@H]1CN(C)C(=O)c2cc(NS(C)(=O)=O)ccc2OC[C@@H](C)N(C(=O)C2CCOCC2)C[C@@H]1C,inactive
4,COc1ccc(S(=O)(=O)Nc2ccc3c(c2)CC(=O)N([C@@H](C)CO)C[C@@H](C)[C@H](CN(C)Cc2ccc(Cl)c(Cl)c2)O3)cc1,inactive
5,C[C@H](CO)N1C[C@H](C)[C@H](CN(C)C(=O)Cc2ccccc2)Oc2ncc(C#CC3(O)CCCC3)cc2C1=O,active
6,C=CCC[C@H](Cc1ccc(F)cc1)C(=O)OC[C@H]1CCCN1C(=O)[C@@H](CC=C)CC(=O)N(CCO)Cc1ccccc1,active
7,Cc1ccc(S(=O)(=O)N(C)C[C@@H]2OCCCC[C@H](C)Oc3ccc(NC(=O)Nc4c(C)noc4C)cc3C(=O)N([C@H](C)CO)C[C@H]2C)cc1,inactive
8,C[C@H]1CN([C@@H](C)CO)C(=O)c2cc(NS(=O)(=O)c3ccc(Cl)cc3)ccc2O[C@H]1CN(C)C(=O)Nc1cccc2ccccc12,inactive
9,CO[C@H]1CN(C)C(=O)c2cc(NS(=O)(=O)c3cn(C)cn3)ccc2OC[C@H](C)N(Cc2cccc(F)c2)C[C@@H]1C,inactive
10,C[C@@H]1CN([C@H](C)CO)S(=O)(=O)c2ccc(/C=C/c3ccccc3)cc2O[C@@H]1CN(C)C(=O)Nc1cc(F)ccc1F,inactive
11,CC(=O)N(C)C[C@H]1Oc2ncc(C#CC(C)(C)O)cc2C(=O)N([C@H](C)CO)C[C@H]1C,inactive
12,COCC#Cc1cnc2c(c1)C(=O)N([C@@H](C)CO)C[C@@H](C)[C@H](CN(C)C(=O)c1cnccn1)O2,inactive
13,C[C@@H]1CN([C@@H](C)CO)C(=O)c2cc(NS(=O)(=O)c3ccccc3)ccc2O[C@@H]1CN(C)Cc1ccc(-c2ccccc2)cc1,active
14,O=C(C[C@H]1C[C@H]2c3cc(NC(=O)Nc4ccc(C(F)(F)F)cc4)ccc3O[C@H]2[C@@H](CO)O1)NCCc1ccccc1,inactive
15,C[C@@H]1CN([C@H](C)CO)C(=O)c2cc(Br)cnc2O[C@H]1CN(C)S(=O)(=O)c1ccc(F)cc1,inactive
16,C[C@@H]1CCCCO[C@H](CN(C)C(=O)Nc2ccc3c(c2)OCO3)[C@H](C)CN([C@H](C)CO)C(=O)c2cc(NS(=O)(=O)c3cccs3)ccc2O1,inactive
17,C[C@H]1CN([C@@H](C)CO)C(=O)c2cccc(NS(=O)(=O)c3cn(C)cn3)c2O[C@H]1CN(C)S(=O)(=O)c1cccs1,inactive
18,c1ccc(C2C3=C(CCCC3)SC3=C2CCCC3)cc1,inactive
19,C[C@H]1CCCCO[C@H](CN(C)S(=O)(=O)c2ccccc2)[C@@H](C)CN([C@@H](C)CO)C(=O)c2cc(NS(=O)(=O)c3cn(C)cn3)ccc2O1,inactive
20,C[C@H]1CN([C@@H](C)CO)C(=O)c2cc(NC(=O)Nc3ccc(C(F)(F)F)cc3)ccc2O[C@H]1CN(C)C(=O)Nc1ccc(F)cc1,inactive
21,C[C@@H]1CCCCO[C@@H](CN(C)Cc2ccccc2)[C@H](C)CN([C@@H](C)CO)C(=O)c2cc(NC(=O)C3CCCCC3)ccc2O1,inactive

row,Compound,cytotoxicity call
1,Cc1noc(C)c1NC(=O)N(C)C[C@@H]1OCCCC[C@H](C)Oc2ccc(NC(=O)NC3CCCCC3)cc2C(=O)N([C@@H](C)CO)C[C@H]1C,inactive
2,COc1cc(CO)c(CC(=O)NN)cc1OC,inactive
3,COc1ccc2c3c(n(c2c1)C)[C@@H](CO)N(C[C@]13CN(C1)C(=O)Nc1cccc(c1)F)C(=O)C1CCOCC1,inactive
4,CC(C)C#Cc1ccc2c(c1)O[C@@H](CN(C)C(=O)Cc1ccccn1)[C@H](C)CN([C@H](C)CO)S2(=O)=O,inactive
5,C[C@H]1CCCCO[C@@H](CN(C)CC2CCCCC2)[C@@H](C)CN([C@@H](C)CO)C(=O)c2cc(NC(=O)Nc3ccc(C(F)(F)F)cc3)ccc2O1,active
6,Cc1ccc(S(=O)(=O)Nc2ccc3c(c2)C(=O)N([C@H](C)CO)C[C@H](C)[C@H](CN(C)Cc2ccc(Oc4ccccc4)cc2)O3)cc1,inactive
7,Cc1ccc(S(=O)(=O)Nc2ccc3c(c2)C(=O)N([C@@H](C)CO)C[C@@H](C)[C@H](CN(C)CC2CCCCC2)OCCCC[C@H](C)O3)cc1,inactive
8,O=C(C[C@H]1CC[C@@H]2[C@H](COC[C@H](O)CN2C(=O)c2ccncc2)O1)NC1CCC1,inactive
9,COCC(=O)N(C)C[C@@H]1Oc2cc(C#Cc3ccccc3)ccc2S(=O)(=O)N([C@H](C)CO)C[C@H]1C,inactive
10,C[C@@H]1CCCCO[C@@H](CN(C)Cc2ccc(C(F)(F)F)cc2)[C@H](C)CN([C@H](C)CO)C(=O)c2cc(NS(C)(=O)=O)ccc2O1,inactive
11,C=CCC[C@H](Cc1ccc(F)cc1)C(=O)OC[C@H](Cc1c[nH]c2ccccc12)NC(=O)[C@@H](CC=C)CC(=O)N[C@H](CO)Cc1ccccc1,active
12,CCCNc1nc(=O)c(C)n[nH]1,inactive
13,C[C@@H]1CCCCO[C@H](CN(C)C(=O)Nc2cccc3ccccc23)[C@H](C)CN([C@@H](C)CO)C(=O)c2cc(NS(=O)(=O)c3ccc(F)cc3)ccc2O1,inactive
14,CNC[C@H]1Oc2ccc(NS(=O)(=O)c3cn(C)cn3)cc2CC(=O)N([C@@H](C)CO)C[C@@H]1C,inactive
15,COc1ccc(S(=O)(=O)Nc2ccc3c(c2)C(=O)N([C@H](C)CO)C[C@@H](C)[C@H](CN(C)Cc2ccc(C(F)(F)F)cc2)OCCCC[C@H](C)O3)cc1,inactive
16,O=C(Nc1cc(Cl)ccc1Cl)c1cc(Br)ccc1NS(=O)(=O)c1ccc(Cl)c([N+](=O)[O-])c1,inactive
17,CC(C)(C)[S@@](=O)N1Cc2cc(C(=O)NCCc3ccncc3)nc(-c3cccc(-c4ccccc4)c3)c2[C@H]1CCO,active
18,Cc1noc(C)c1S(=O)(=O)Nc1ccc2c(c1)C(=O)N([C@H](C)CO)C[C@H](C)[C@@H](CN(C)S(=O)(=O)c1ccc(F)cc1)O2,inactive
19,C[C@@H]1CN([C@H](C)CO)C(=O)Cc2cc(NS(=O)(=O)c3ccc(Cl)cc3)ccc2O[C@@H]1CN(C)Cc1ccc(Cl)c(Cl)c1,active
